A selection: hits, their analogues and other compounds. The true share with any hit is near 3.1%.
TRb SRC2 PPI: qHTS for Inhibitors of the Interaction of Thyroid Hormone Receptor and Steroid Receptor Coregulator 2 | Thyroid hormone receptor beta (Homo sapiens), P10828 | TRbeta-SRC2 peptide binding, fluorescence polarization; receptor liganded with 1 µM T3 | Potency, µM (highest dose often 106 µM), usual class: inhibitors | 280,000 compounds, 0.065% hits; also: nearly all actives have a fitted effect of over 50% in size
Target sequence (P10828 whole entry, looked up): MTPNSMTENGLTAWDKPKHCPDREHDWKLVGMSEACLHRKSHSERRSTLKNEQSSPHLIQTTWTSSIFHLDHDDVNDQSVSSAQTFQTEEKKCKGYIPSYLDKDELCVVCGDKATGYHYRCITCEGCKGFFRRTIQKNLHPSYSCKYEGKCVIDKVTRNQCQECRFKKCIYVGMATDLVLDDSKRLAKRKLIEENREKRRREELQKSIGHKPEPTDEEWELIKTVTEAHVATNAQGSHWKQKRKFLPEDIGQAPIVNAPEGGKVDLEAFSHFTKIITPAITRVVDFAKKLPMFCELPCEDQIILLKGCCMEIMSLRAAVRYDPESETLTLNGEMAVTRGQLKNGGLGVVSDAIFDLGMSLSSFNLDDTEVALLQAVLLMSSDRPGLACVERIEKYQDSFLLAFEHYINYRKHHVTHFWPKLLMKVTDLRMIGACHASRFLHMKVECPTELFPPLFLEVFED
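Fluorescence polarization of 20 nM Texas Red SRC2 peptide with 0.6 uM human TRb ligand-binding domain, in Tris buffer with 1uM T3 and 5% DMSO. Incubated 5 hr ambient; normalized to unbound and bound controls.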
Tau fluor cs: Counterscreen qHTS for Inhibitors of Tau Fibril Formation, Fluorescence Polarization; tau K18 P301L Alexa594 fluorescence, heparin fibrillization; Potency, µM (titrated, usually from 57.7 µM); 280,000 compounds, 0.93% hits; also: nearly all actives have a fitted effect of over 55% in size
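Human K18 P301L tau (15 uM unlabeled plus 0.24 uM Alexa 594-labeled, final) in 100 mM sodium acetate pH 7 was mixed with compound and 20 uM heparin and incubated 6 hr at 37 C.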
TexasRed fluor: Total Fluorescence Counterscreen for Inhibitors of the Interaction of Thyroid Hormone Receptor and Steroid Receptor Coregulator 2 | TRb/SRC2 Texas Red total fluorescence interference | Potency, µM (doses to about 106 µM) | 280,000 compounds, 0.29% hits | AID 1479, 2009; active = well fitted curve in either direction with a large enough effect; inconclusive = small, poorly fitted or top-dose-only effect
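Human TRβ ligand-binding domain (0.6 uM) and Texas Red SRC2 peptide (20 nM) in Tris buffer with 1 uM T3 and 5% DMSO were incubated with pinned compound for 5 hr at ambient temperature. Total fluorescence was computed as S + 2P (555/632 nm).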
Tau FP inhib: qHTS for Inhibitors of Tau Fibril Formation, Fluorescence Polarization. K18 P301L tau heparin fibrillization, Alexa594 FP, 6 h. Potency, µM (series often up to 57.7 µM), hits mostly inhibitors. 280,000 compounds, 0.39% hits. AID 1468, 2008; also: nearly all actives have a fitted effect of over 55% in size
Target sequence (P10636 561-689 P618L limits assumed): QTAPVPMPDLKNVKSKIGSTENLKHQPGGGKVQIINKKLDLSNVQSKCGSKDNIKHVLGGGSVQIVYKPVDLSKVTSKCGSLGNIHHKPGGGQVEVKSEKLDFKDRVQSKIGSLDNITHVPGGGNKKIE
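Recombinant K18 P301L […], labeled with Alexa 594 at 0.24 uM over 15 uM unlabeled; heparin inducer 20 uM final; 37 C, 6 hr; FP endpoint.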
Tau ThT inhib: qHTS for Inhibitors of Tau Fibril Formation, Thioflavin T Binding | Microtubule-associated protein tau (Homo sapiens), P10636 | recombinant tau K18 P301L, heparin-induced fibrillization, ThT fluorescence | Potency, µM (doses to about 57.4 µM), hits mostly inhibitors | 270,000 compounds, 2.1% hits | AID 1460, 2008; also: nearly all actives have a fitted effect of over 55% in size
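Fibril formation assay: tau K18 P301L at 15 uM with trace Alexa 594 label, heparin inducer 20 uM, pH 7 sodium acetate buffer, 37 C for 6 hr; endpoint ThT signal.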
Of the large screens only hits and unclear results are named; the others gave an inactive call; [ ] = dose if it differs, or a comment. Unless noted, calls follow the shape of the dose curve; as a rule, active = well fitted curve in the direction sought with a large enough effect; inconclusive = small, poorly fitted or top-dose-only effect, or another doubt; inactive = no such curve, though single readings can be large; an effect the other way counts as inactive or inconclusive.

O=[N+]([O-])c1ccccc1S(=O)(=O)N1CCN(Cc2cc3c(cc2O)OCO3)CC1	Tau fluor cs 11.2µM[quencher], Tau FP inhib inconclusive, Tau ThT inhib inconclusive
COc1cccc(C(=O)c2cn(CC(=O)NCc3ccccc3Cl)c3nc(C)ccc3c2=O)c1	none
CCOC(=O)C1=C(CS(=O)(=O)c2ccc(Br)cc2)NC(=O)NC1c1ccccc1 (stereo unspecified)	none
O=C(NCCSCc1c(F)cccc1Cl)C1CCN(S(=O)(=O)Cc2ccccc2)CC1	none
Nc1[nH]nc2c1NN(c1ccc(Cl)cc1Cl)N2	Tau fluor cs inconclusive, Tau FP inhib inconclusive, Tau ThT inhib 3.5µM
O=C(/C=C/c1cccs1)Nc1ccncc1	none
CCc1nn(CC(=O)NCC(C)c2ccccc2)c(=O)c2cc3c(OC)cccc3n12 (stereo unspecified)	none
Cc1ccc(C)c(CSc2nnc(-c3ccccn3)n2N)c1	none
CC1=NN(c2ccc([N+](=O)[O-])cc2)C(c2ccccc2)C1 (stereo unspecified)	Tau fluor cs inconclusive, Tau ThT inhib inconclusive
CCCC/C=C/[C@H](c1ccccc1)[C@H](CO)Cc1cnc2ccccc2c1	none (no result: Tau fluor cs, Tau FP inhib, Tau ThT inhib)
Cc1cc(C)c(NS(=O)(=O)c2ccc(-c3coc(C)n3)cc2)c(C)c1	none
COC(=O)C(=O)/C=C(\O)c1ccc(C)cc1	Tau fluor cs inconclusive, Tau FP inhib inconclusive, Tau ThT inhib 22.4µM
COC(=O)c1sc2nc(-c3ccco3)ccc2c1N	Tau fluor cs inconclusive, TexasRed fluor inconclusive, Tau ThT inhib 7.1µM
C/C(=N\Nc1nc2c(s1)CCCC2)c1ccccc1	Tau fluor cs inconclusive, Tau ThT inhib 14µM
Cc1[nH]c2ccccc2c1/C=N/n1cnnc1	none
COc1ccc(-c2nc(N/N=C(\C)c3ccc(O)cc3)c3ccccc3n2)cc1	Tau fluor cs 20µM[quencher], Tau ThT inhib inconclusive
COc1ccc(S(=O)(=O)N(CC(=O)Nc2ccc(OC)cc2OC)c2ccc(Cl)cc2)cc1	Tau fluor cs inconclusive, Tau FP inhib inconclusive
CCCCCCOc1ccc(/C=C/C(=O)Nc2sc3c(c2C(=O)OC)CCC3)cc1OC	Tau ThT inhib inconclusive
CC(C)CC1=NN2C(=N)/C(=C\c3coc4ccccc4c3=O)C(=O)N=C2S1	Tau fluor cs inconclusive, Tau FP inhib inconclusive, Tau ThT inhib 31.6µM
Cc1cnc(C(=O)O)c[n+]1[O-]	none (no result: Tau fluor cs, Tau FP inhib, Tau ThT inhib)
Cc1[nH][nH]c(=O)c1C(c1ccc(-c2ccc(Cl)c(Cl)c2)o1)c1c(C)[nH][nH]c1=O	TRb SRC2 PPI 14µM, Tau fluor cs inconclusive, Tau FP inhib inconclusive, Tau ThT inhib 8.9µM
O=C(Cn1c(-c2cccs2)cc2cc(F)ccc21)NCCCN1CCN(c2ccc(F)cc2)CC1	none
Cc1ccc(-c2ccc(/C=C3\C(=O)ON=C3c3ccccc3)o2)c([N+](=O)[O-])c1	Tau fluor cs inconclusive, Tau ThT inhib 16µM
Oc1c(/C=C/C=C/C=Nc2ccccc2)sc(=S)n1Cc1ccccc1	Tau fluor cs inconclusive, Tau FP inhib inconclusive, Tau ThT inhib 1.8µM
COc1ccc(/C(C)=N/Nc2nc3ccccc3nc2C)cc1OC	Tau fluor cs inconclusive, Tau FP inhib inconclusive, Tau ThT inhib 13µM
Cc1ccc(-c2[nH]c3ccccc3c2SCCNC(=O)c2ccc(S(=O)(=O)N(C)C)cc2)cc1	Tau fluor cs inconclusive
O=C(Nc1ccc(F)cc1)c1oc2ccccc2c1NC(=O)C1CCCCC1	Tau FP inhib inconclusive, Tau ThT inhib inconclusive
Nc1c(-c2n[nH]c(=S)n2-c2ccc(Cl)cc2Cl)cnn1-c1ccccc1	none (no result: Tau ThT inhib)
Nc1ccc2nc(-c3ccccc3)sc2c1	Tau ThT inhib inconclusive
CCCCCCCCCCCCCCCCSCC(COC)COP(=O)([O-])OCC[N+](C)(C)C (stereo unspecified)	none (no result: Tau fluor cs, Tau FP inhib, Tau ThT inhib)
Cc1cccc(C)c1OCc1nc2c3cnn(-c4cccc(F)c4)c3ncn2n1	Tau ThT inhib inconclusive
Cc1ccc(NC(c2nnc(-c3ccccc3)o2)c2ccccc2F)c([N+](=O)[O-])c1 (stereo unspecified)	TexasRed fluor 251µM[quencher], Tau ThT inhib inconclusive
OCc1ccc(-c2ccc(-c3ccc(CO)s3)o2)s1	Tau fluor cs inconclusive, Tau ThT inhib inconclusive
COc1cccc(CSc2nc3cc(OC)c(OC)cc3c3nc(CCn4nc(C)cc4C)nn23)c1	none
Cc1nc(Nc2ccc(Cl)c(Cl)c2)sc1C(=O)Nc1ccccc1	Tau fluor cs 11µM[quencher], Tau ThT inhib inconclusive
Cc1ccc2nc(-c3ccc(N)cc3)sc2c1	Tau fluor cs inconclusive, Tau ThT inhib 5.6µM
Clc1ccc(N/N=C/c2cccnc2)cc1	Tau fluor cs 15.8µM[quencher], Tau ThT inhib inconclusive
CCC(Sc1nnc(-c2ccc(OC)cc2)c(-c2ccc(OC)cc2)n1)C(=O)Nc1cccc(OC)c1 (stereo unspecified)	Tau FP inhib inconclusive
CCOc1ccc(C(=O)Nc2nnc(SCc3cc(=O)c4cc(C)ccc4[nH]3)s2)cc1	Tau ThT inhib inconclusive
CCN(CC)S(=O)(=O)c1ccc(C(=O)NCCSc2c(-c3ccc(OC)cc3)[nH]c3ccccc23)cc1	Tau fluor cs 3.98µM[quencher]
O=C(c1ccccc1)c1coc2c1C(=O)c1ccccc1C2=O	Tau fluor cs inconclusive, Tau ThT inhib 12.6µM
CCc1ccc(-n2cccc2/C=C2/C(=N)N3C(=NC2=O)SN=C3S(C)(=O)=O)cc1	Tau ThT inhib inconclusive
CCOc1c(OC(C)=O)ccc(/C=C/c2ccc3cccc(OC(C)=O)c3n2)c1[N+](=O)[O-]	Tau fluor cs 8.9µM[quencher], Tau FP inhib inconclusive, Tau ThT inhib 6.3µM
O=C(CCC1CCCC1)N1CCc2c([nH]c3ccccc23)C1c1ccc(Cl)cc1 (stereo unspecified)	Tau ThT inhib inconclusive
COc1ccc(-c2nc(Cn3c(SCc4ccc(C)cc4)nc4cccnc43)c(C)o2)cc1OC	Tau ThT inhib inconclusive
COC(=O)C1=C(CSc2nc3c(cc2C#N)CN(C)CC3)OC(N)=C(C#N)C1c1ccc(F)cc1 (stereo unspecified)	Tau fluor cs inconclusive, Tau FP inhib inconclusive, Tau ThT inhib 25µM
Cc1ccc(C)n1-c1nnc(N2CCCC(C(=O)NCc3cccc(F)c3)C2)s1 (stereo unspecified)	none
O=C(c1cc(S(=O)(=O)N2CCCC2)c[nH]1)N1CCN(c2cccc(Cl)c2)CC1	none
Fc1cccc2sc(Nc3nnc(-c4ccco4)o3)nc12	Tau ThT inhib 12.6µM
Oc1ccc2ccccc2c1/C=N/Nc1nnc(-c2ncc[nH]2)c2ccccc12	Tau fluor cs 8.9µM[quencher], Tau FP inhib inconclusive, Tau ThT inhib 4µM
Nc1ccc2oc(-c3cccc4ccccc34)nc2c1	Tau fluor cs 16µM[quencher], Tau ThT inhib inconclusive
CSc1nsc(/C=C/Nc2ccc(F)cc2F)c1C#N	Tau fluor cs inconclusive, Tau ThT inhib 14µM
Cc1[nH][nH]c(=O)c1C(c1ccc(N(C)C)c(Br)c1)c1c(C)[nH][nH]c1=O	Tau ThT inhib inconclusive

Screening results (PubChem)
